ALDH1A1 inh: qHTS Assay for Inhibitors of Aldehyde Dehydrogenase 1 (ALDH1A1); Potency, µM (titrated, usually from 75.3 µM), for inactives: at the top dose activity, negative = inhibition, hits mostly inhibitors; 220,000 compounds, 7.3% hits; Aldehyde dehydrogenase 1A1 (Homo sapiens), P00352; AID 1030, 2008; Purified ALDH1A1, NADH fluorescence, propionaldehyde substrate; active means well fitted inhibition curve with a large enough effect, not every such curve was filed as active; inconclusive means small, poorly fitted or top-dose-only effect, or another doubt; inactive means no such curve, though single readings can be large or run the other way;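 further: potency means the concentration at half of the fitted maximal effect; plate controls were no enzyme wells and a reference inhibitor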
Target sequence (P00352 whole entry, looked up): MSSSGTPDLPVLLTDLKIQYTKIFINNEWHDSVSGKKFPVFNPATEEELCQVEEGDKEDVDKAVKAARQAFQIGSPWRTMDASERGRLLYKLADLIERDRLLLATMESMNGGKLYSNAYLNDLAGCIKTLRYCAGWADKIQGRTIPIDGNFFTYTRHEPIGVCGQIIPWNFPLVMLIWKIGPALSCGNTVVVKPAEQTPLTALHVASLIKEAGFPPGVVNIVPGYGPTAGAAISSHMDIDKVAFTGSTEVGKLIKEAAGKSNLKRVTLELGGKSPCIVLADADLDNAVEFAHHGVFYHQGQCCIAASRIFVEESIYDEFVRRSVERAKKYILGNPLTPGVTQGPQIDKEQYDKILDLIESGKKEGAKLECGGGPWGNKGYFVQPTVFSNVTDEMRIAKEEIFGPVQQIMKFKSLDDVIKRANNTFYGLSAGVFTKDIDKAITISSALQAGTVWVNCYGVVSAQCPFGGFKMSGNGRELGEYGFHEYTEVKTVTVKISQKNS
miR-21 act: qHTS Assay for Modulators of miRNAs and/orActivators of miR-21 | Potency, µM (highest dose often 38.3 µM), without a hit: top-dose activity change, positive = activation, most hits filed as activators | HeLa miR-21 FLuc reporter, luciferase, 48 h | 340,000 tested, under 10 active;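 further: % of control where 0% means no effect; miR-21 action dims this reporter so a rising signal means less miR-21 action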
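HeLa miR-21-FLuc reporter line, endogenous miR-21; 2000 cells/well in DMEM/10% FBS; compound titration up to ~40uM final, 48 h, 37 degree Celsius; luciferase detection reagent, 15 min lysis, CCD luminescence.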
Sfp PPTase inh: qHTS Assay for Inhibitors of Bacillus subtilis Sfp phosphopantetheinyl transferase (PPTase) | 4'-phosphopantetheinyl transferase ffp (Bacillus subtilis), Q9F4F7 | Biochemical Sfp PPTase activity, qHTS | Potency, µM, without a hit: largest response in the series, negative = inhibition, actives largely listed as inhibitors | 310,000 compounds, 3.5% hits;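 further: the enzyme is Sfp with the accession as filed and its product quenches rhodamine fluorescence; potency means the concentration at half of the fitted maximal effect; 0% = enzyme reaction without inhibitor and -100% = no enzyme wells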
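Fluorescence-quenching assay: 15 nM Sfp-PPTase preincubated 15 min at room temperature with compound, then 5 uM rhodamine-CoA and 12.5 uM BHQ-2-labelled YbbR peptide added. Fluorescence (ex 525/em 598 nm) read at start and after 30 min; difference gives rate.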
G9a block: qHTS Assay for Inhibitors of Histone Lysine Methyltransferase G9a; Histone-lysine N-methyltransferase EHMT2 (Homo sapiens), Q96KQ7; G9a H3K9 monomethylation, AlphaScreen, 2 h; Potency, µM (doses to about 102 µM), without a hit: top-dose activity, negative = inhibition, hits mostly inhibitors; 350,000 compounds, 8.8% hits; AID 504332, 2011; further: potency means the concentration at half of the fitted maximal effect; on the % scale 0 is the no-effect control and ±100 the full control effect; nearly all actives have a fitted effect of over 75% in size
Target sequence (Q96KQ7 913-1193 limits assumed): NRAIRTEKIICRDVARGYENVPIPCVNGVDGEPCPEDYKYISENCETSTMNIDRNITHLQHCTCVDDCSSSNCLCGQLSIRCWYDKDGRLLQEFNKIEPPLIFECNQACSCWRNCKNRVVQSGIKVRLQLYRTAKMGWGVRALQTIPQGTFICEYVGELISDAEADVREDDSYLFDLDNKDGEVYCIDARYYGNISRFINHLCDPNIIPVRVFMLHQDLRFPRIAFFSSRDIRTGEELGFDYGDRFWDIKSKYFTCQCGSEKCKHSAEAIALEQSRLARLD
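Compounds were preincubated with 20 nM G9a for 15 min, after which biotinylated H3K9 peptide (500 nM) and SAM (20 uM) started a 2 h room-temperature reaction. Monomethylated product was quantified by antibody-based AlphaScreen chemiluminescence.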
JMJD2E inh: qHTS Assay for Inhibitors of Human Jumonji Domain Containing 2E (JMJD2E) | Lysine-specific demethylase 4E (Homo sapiens), B2RXH2 | JMJD2E catalytic domain, FDH-coupled NADH fluorescence (FDH is formaldehyde dehydrogenase) | Potency, µM (top dose mostly 57.1 µM), for inactives: top-dose activity change, negative = inhibition, usual class: inhibitors | 230,000 compounds, 1.6% hits | AID 2147, 2009; active means well fitted inhibition curve with a large enough effect, not every such curve was filed as active; inconclusive means small, poorly fitted or top-dose-only effect, or another doubt; inactive means no such curve, though single readings can be large or run the other way;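 further: potency means the concentration at half of the fitted maximal effect; 0% = wells with enzyme and -100% = buffer wells without enzyme; nearly all actives have a fitted effect of over 50% in size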
LMNA splice mod: qHTS Assay for Modulators of Lamin A Splicing. HeLa LMNA splicing GFP/RFP minigene ratio, 48 h. 200,000 compounds, 0.01% hits. AID 1487, 2009. Potency, µM (titrated, usually from 46.1 µM), for the others: at the highest dose ratio change, negative = inhibition, hits mostly inhibitors; active means well fitted inhibition curve with a large enough effect in the signal ratio, with a control signal flat, not every such curve was filed as active; inconclusive means small, poorly fitted or top-dose-only effect, or effect the other way, or a change in a side signal; the % refers to the signal ratio; further: potency means the concentration at half of the fitted maximal effect; on the % scale 0 is the no-effect control and ±100 the full control effect
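Read-out is the ratio of GFP to DsRed2 object intensity, acquired by 488 nm laser-scanning cytometry on HeLa lamin A-EGFP minigene reporter cells. Compound incubation 48 hrs at 37 °C in Opti-MEM with 2% FBS; DMSO 0.5% final.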
An asterisk follows results filed as active; ? = inconclusive; . = no result shown; ! = not confirmed by another sample; [ ] = dose if it differs, or a comment. An excerpt weighted towards active compounds, which were near 13% of everything screened. Unless noted, the call rests on the fitted dose curve; in most records, active means well fitted curve in the direction sought with a large enough effect; inconclusive means small, poorly fitted or top-dose-only effect, or another doubt; inactive means no such curve, though single readings can be large; an effect the other way counts as inactive or inconclusive.

SMILES | ALDH1A1 inh | miR-21 act | Sfp PPTase inh | G9a block | JMJD2E inh | LMNA splice mod
NCCS | -9% | -1% | 79µM*! | 14µM* | 1% | ?
O=[N+]([O-])c1nn(-c2ccc3c(c2)OCCO3)n(O)c1=Nc1ccc(Cl)cc1 | ? | -2% | -19% | ? | -1% | 15%
Oc1ccccc1/C=N/NC(=S)NC1CC2CCC1C2 (stereo not drawn) | ? | -9% | 25% | ? | 25µM* | ?
Nc1nnc(SCC(=O)Nc2ccc(Cl)c(C(=O)O)c2)s1 | -1% | -1% | -19% | -51% | 11% | .
Cc1ccccc1N1Cc2ccccc2C1 | 28µM* | 2% | -5% | 7.9µM* | 5% | ?
CC(=O)NCC(=O)NC1CC(C)(C)Cc2c1cnn2-c1ccccc1 (stereo not drawn) | . | 1% | -2% | . | . | .
COc1ccc(-n2c(CN3CCOCC3)nc3ccc([N+](=O)[O-])cc3c2=O)c(OC)c1 | . | -3% | ? | 45µM* | . | .
Cc1nc(N2CCCCC2)c2c(-c3cccs3)csc2n1 | ? | -5% | 56µM* | 17%[59 µM] | -10% | 5%[46 µM]
CCc1nnc(NC(=O)CSc2nccn2-c2cccc(C)c2C)s1 | 16µM* | 27% | ? | ? | 1% | ?
C=CC[C@]12CCc3sccc3C1N(c1ccc(C(=O)OCC)cc1)C2=O (stereo partly drawn) | . | . | . | 5%[0.501 µM] | . | .
COc1ccc(CCN2C(=O)CC(NCc3ccc4c(c3)OCO4)C2=O)cc1OC (stereo not drawn) | 25µM* | -4% | 11% | 20%[59 µM] | 2% | -2%
COc1cccc(CN2CCN(C(=O)c3ccc(-c4ccccc4)cc3)CC2)c1 | ? | 6% | -16% | 13µM* | ? | ?
Clc1ccc(-c2csc(N/N=C\c3cccnc3)n2)cc1 | 8% | -21% | 56µM* | 10µM* | -1% | -12%
CCN(C(=O)Cn1c(SCc2ccccc2F)nc2cccnc21)c1ccccc1 | . | -23% | . | -55%[59 µM] | . | -12%[46 µM]
COc1cccc(C(=O)CSc2nccn2C)c1 | . | -54% | 56µM* | 50µM* | . | .
CCn1nnnc1SCC(=O)N1c2ccccc2Sc2ccccc21 | 13µM* | -5% | -5% | 6%[59 µM] | 0% | -5%
COc1ccc(C(=O)C2CCCN(C(=O)c3ccc(CSC)o3)C2)cc1F (stereo not drawn) | . | -3% | ? | 32µM* | . | .
COc1ccc(Nc2ncc3c(n2)CCN(Cc2cc(Br)cs2)C3)c(OC)c1 | . | -4% | . | -36%[12.7 µM] | . | -21%[46 µM]
CNS(=O)(=O)c1cccc(C(=O)OCC(=O)NC2CCCC2)c1 | . | 1% | 1% | -31%[2.33 µM] | . | .
Cc1ccc(-n2nc(C)c(NC(=O)COC(=O)c3ccccc3NCCO)c2C)cc1 | . | . | . | 50µM* | . | .
O=C(NCc1ccco1)C(=O)NCC1OCCCN1S(=O)(=O)c1ccccc1 (stereo not drawn) | 14µM* | 1% | 7% | -3%[59 µM] | -4% | 15%
CCOc1ccccc1OCCOc1ccccc1CC | 15% | -2% | 20% | 152%[59 µM] | 4% | -4%
O=C(CC1SC(=O)N(c2ccccc2)C1=O)Nc1ccc(Br)cc1 (stereo not drawn) | . | -29% | -24% | . | -12% | .
O=C(N/N=C/c1ccc[nH]1)c1cc2ccccc2cc1O | . | -26% | -12% | 79µM* | . | .
COC(=O)c1ccc(C#Cc2ccccc2)o1 | ? | -39% | -19% | . | ? | ?
SMILES | ALDH1A1 inh | miR-21 act | Sfp PPTase inh | G9a block | JMJD2E inh | LMNA splice mod
CCOC(=O)NC1(Nc2ccc(C)cc2)Oc2ccccc2O1 | 13% | -37% | 35µM* | ? | -6% | ?
O=C(O)c1cccc(Nc2nc(-c3ccccc3)nc3ccccc23)c1 | . | -5% | 10% | 56µM* | . | .
Cc1ccc(CNC(=O)C2CCC(=O)N(C3CC3)C2)cc1 (stereo not drawn) | . | -4% | 5% | -8% | . | .
COc1cc(OC)cc(C(=O)N2CCN(c3ccc(N4CCOCC4)nn3)CC2)c1 | . | . | . | -31% | . | .
N#Cc1ccccc1NC(=S)NC(=O)c1cccnc1 | . | -7% | 50µM* | . | . | .
O=C(c1ccccc1)c1cc(Cl)ccc1N1C(=O)C=CC1=O | 10µM* | ? | 3.2µM* | 1.8µM* | 5% | ?
Cc1ccc2oc3c(c(=O)c2c1)C(c1ccccc1F)N(c1ccccn1)C3=O (stereo not drawn) | . | -2% | . | -5%[59 µM] | . | .
COc1ccc(C2=CC(=O)C[C@H](c3ccc(F)cc3)C2)c(OC)c1 | . | . | . | -5%[0.501 µM] | . | .
CC(NC(=O)/C=C/c1ccco1)c1nc2ccccc2n1Cc1cccc(Cl)c1 (stereo not drawn) | 14µM* | -3% | 28µM* | ? | -7% | -7%
Cc1ccc(S(=O)(=O)Nc2cc(C(=O)O)ccc2N2CCCCC2)cc1 | -3% | -2% | -7% | -7%[12.7 µM] | 0% | 21%
CC(=O)C(Cc1ccccc1)NC(=O)CCl (stereo not drawn) | 22µM* | 21% | 18% | -38% | ? | .
CCOc1ccc(NCc2cccn2-c2nnc(N3CCC(C(=O)NCCCN4CCCCC4CC)CC3)s2)cc1 (stereo not drawn) | . | -14% | -5% | 50µM* | . | .
Cc1ccc(N2C(=O)C3C4C=CC(CNC(=S)N5CCN(c6ccccc6)CC5)(O4)C3C2=O)cc1 (stereo not drawn) | 0.63µM* | 2% | 13µM* | 2.2µM* | -4% | .
O=C(O)c1cc(-c2ccc(/C=C3/SC(=S)N(Cc4ccccc4)C3=O)o2)ccc1Cl | 0.089µM* | -22% | 50µM* | 13µM* | 5% | .
O=c1[nH]c(C2CCN(S(=O)(=O)c3ccccc3)CC2)nc2c1nnn2Cc1c(F)cccc1Cl | . | -1% | -4% | -11% | . | .
O=C1CCCN1CCC1CCN(C2CC(=O)N(Cc3ccc(N4CCCC4=O)cc3)C2=O)CC1 (stereo not drawn) | ? | -3% | 9% | ? | -4% | ?
CC(=O)Nc1cccc(C(=O)Nc2cccc3ncccc23)c1 | . | 12% | 12% | 45µM* | . | .
Cc1ccsc1-c1nc(-c2ccccc2)c(-c2ccccc2)[nH]1 | ? | 5% | 11% | 43%[12.7 µM] | ? | 3%
CCC(=O)N1N=C(c2ccc(Cl)cc2)CC1c1ccco1 (stereo not drawn) | ? | -22% | -13% | 10% | -10% | .
Cc1ccc(NC(=S)N(Cc2ccc(Cl)cc2)Cc2ccc(C(=O)O)cc2)cc1Cl | ? | -1% | -8% | 40µM* | -2% | 3%[46 µM]
CC(C)[C@H](Nc1nc(-c2ccccc2)nc2c1oc1ccccc12)C(=O)O | 1.1µM* | 1% | 22% | 40%[0.501 µM] | 0% | 7%[0.0737 µM]
Cc1ccc(-n2c(SCC(=O)N3CCC(C)CC3)nc3c([nH]c4ccccc43)c2=O)cc1 | . | -32% | . | 0%[59 µM] | . | -1%[46 µM]
Cc1[nH]c(=S)sc1Cc1ccc(Cl)c(Cl)c1 | 25µM* | 15% | ? | ? | 4% | ?

Assay outcomes: PubChem BioAssay, National Center for Advancing Translational Sciences (NCATS)
